These results are taken from PubChem BioAssay.

Assay [1] in a line: inhibitors of TNFa-induced NFkB p65 translocation, primary screen, imaging, HUVEC, MLSMR starter and 10KST1 sets (AID 438).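 Also: compound added about 3h40 before a 20 min TNFalpha stimulation.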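 As to inhibition: signal is the nuclear over cytoplasmic p65 intensity ratio per well.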 The settings on record: HUVEC TNFa-induced p65 nuclear translocation; cell count: measured here: nuclei count (cytotoxicity indicator), at 2.08 µM; inhibition: at 2 µM, stronger effect = higher value, 0% TNFa-plus-vehicle, 100% no-TNFa wells.
Assay [2] can be described thus: inhibitors of mutant huntingtin aggregation, primary screen, imaging, exon1htt(103Q)mCFP cells, high-content imaging (AID 483;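 active = visual image review flags a hit and inhibition of aggregation exceeds 20%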;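 also: compound exposure lasted 3 days before fixation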;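 as to nuclei count: percent of the per-plate median nuclei count of sample wells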). The settings on record: exon1htt(103Q)mCFP cell line, aggregate imaging, at 2 µM; inhibition of aggregation: stronger effect = higher value; nuclei count: measured here: cell count, toxicity.
A short description of assay [3]: inhibitors of E-selectin induction by TNFa, primary screen, imaging, HUVEC, immunofluorescence, MLSMR starter and 10KST1 sets (AID 487;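 active = visually confirmed hit in the image check and inhibition above 20%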;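 as to inhibition: signal is fraction of cell area covered by stained E-selectin grains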;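 as to nuclei count: 100% = median nuclei count of all wells on the same plate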). The following applies: HUVEC TNFalpha-induced E-selectin immunofluorescence imaging, at 2 µM; inhibition: stronger effect = higher value; nuclei count: measured here: cell number, toxicity.
Assay [4] concerns the target Voltage-gated potassium channel subunit beta-2 (Rattus norvegicus) (UniProt P62483). As to the kind of experiment: KvBeta enzyme negative modulators, primary screen, biochemical, NADPH fluorescence (AID 622;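 active = fluorescence slope higher than the sample average by over 3 SD, cut at about -0.22 in these data, passing the limit was not always enough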;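 also: slope of raw intensity against log time taken from 70 to 1610 s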). The settings on record: recombinant KvBeta, 4-cyanobenzaldehyde reduction, at 10 µM, stronger effect = higher value.
Assay [5] shares this target. The assay is described as follows: KvBeta positive modulators, primary screen, biochemical, NADPH fluorescence (AID 623;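 active = NADPH fluorescence slope more negative than the mean of all samples by about 3 SD, 99.7% confidence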;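 also: fluorescence intensity change per second fitted from 20 to 320 s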). The following applies: Recombinant KvBeta, NADPH fluorescence decrease slope, 10 min; at 10 µM; stronger effect = lower value.
Assay [6] addresses Alpha-2C adrenergic receptor (Homo sapiens) (UniProt P18825). As to the kind of experiment: modulators of alpha2C/GIRK thallium flux, primary screen, cell-based, HEK293 alpha2C/GIRK1/2 (AID 624;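 active = fluorescence slope after compound addition differing from the mean of all screened samples at 99.7% confidence, in either direction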;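 also: slope of fluorescence ratio to pre-addition baseline per second over 15 to 24 s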). The settings on record: thallium flux BTC fluorescence, at 10 µM, actives lie on both sides.
Assay [7] can be described thus: inhibitors of Sendai virus-induced IRF3 signaling, primary screen, TLR/RLR signaling modifier project, cell-based, Sendai virus stimulus, luciferase, 10K MLSCN set (AID 602276;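 active = inhibition at or above 50% at 10 µM; inactive = inhibition below 50%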;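 also: firefly luciferase from ISG56 promoter only with Renilla not read in this screen; 0% = Sendai virus plus DMSO and 100% = medium plus DMSO without virus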). The settings on record: HEK293 RL24 IRF3 luciferase reporter, at 10 µM, stronger effect = higher value.
Assay [8] in a line: inhibitors of poly I:C-induced TLR3 signaling, primary screen, cell-based, poly I:C stimulus, luciferase, 10K MLSCN set (AID 602277;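 active = inhibition of the reporter signal at or above 50%; inactive = inhibition below 50%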). The settings on record: HEK293-TLR3 RL24 IRF3 luciferase reporter, at 10 µM, stronger effect = higher value.

Molecules are shown by their SMILES. The source made the active and inactive calls.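 The calls were made as follows, unless noted: active = inhibition above 20% together with a positive visual image hit; inconclusive = visual image hit but inhibition not above 20%; inactive = no visual image hit.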

Sequence of Alpha-2C adrenergic receptor (Homo sapiens) (P18825 whole entry, looked up): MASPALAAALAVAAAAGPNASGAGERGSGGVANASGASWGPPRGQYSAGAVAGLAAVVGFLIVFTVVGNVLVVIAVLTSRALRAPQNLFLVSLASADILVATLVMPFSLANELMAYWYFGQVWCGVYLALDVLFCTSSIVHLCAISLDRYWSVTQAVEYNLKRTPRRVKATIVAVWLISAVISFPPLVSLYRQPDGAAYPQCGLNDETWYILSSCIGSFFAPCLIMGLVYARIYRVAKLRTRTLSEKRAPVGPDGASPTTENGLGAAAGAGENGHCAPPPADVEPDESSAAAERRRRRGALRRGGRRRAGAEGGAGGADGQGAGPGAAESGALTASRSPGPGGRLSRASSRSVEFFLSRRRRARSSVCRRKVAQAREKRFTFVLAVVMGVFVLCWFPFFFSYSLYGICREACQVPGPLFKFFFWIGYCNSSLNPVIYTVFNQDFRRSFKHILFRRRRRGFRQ
Sequence of Voltage-gated potassium channel subunit beta-2 (Rattus norvegicus) (P62483 whole entry, looked up): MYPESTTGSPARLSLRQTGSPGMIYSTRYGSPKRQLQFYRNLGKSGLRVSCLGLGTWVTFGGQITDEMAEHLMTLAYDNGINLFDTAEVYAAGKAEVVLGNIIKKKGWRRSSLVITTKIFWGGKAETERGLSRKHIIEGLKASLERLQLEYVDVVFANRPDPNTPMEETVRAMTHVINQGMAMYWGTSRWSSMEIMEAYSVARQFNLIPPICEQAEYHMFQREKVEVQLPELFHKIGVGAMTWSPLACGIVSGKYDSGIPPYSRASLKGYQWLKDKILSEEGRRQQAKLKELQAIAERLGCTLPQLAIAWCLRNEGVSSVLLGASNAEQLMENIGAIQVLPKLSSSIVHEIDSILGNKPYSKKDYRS

With `CCSc1nnc(NC(=O)CCNS(=O)(=O)c2cc(Br)cnc2N)s1`, the cell count in assay [1] stood at 243. Further, the inhibition (usually the relative decrease from the control value, in per cent) in assay [1] is -1.3% (inactive); in assay [3] it was 32.4% (inactive); in assay [7], 2.91% (inactive); in assay [8] it was 8.81% (inactive). The inhibition of aggregation in assay [2] was 3.8% (inactive). Moreover, the nuclei count stood at 93.5% in assay [2] and 80.5% in assay [3]. In addition, in assay [4], the fluorescence slope is -0.444 (inactive). The NADPH fluorescence slope in assay [5] was 1.8e-05 (inactive). In addition, the slope in assay [6] is 0.0065 (inactive).

`O=c1c2c(-c3ccccc3)csc2nc2n1CCC2`: the cell count in assay [1] amounted to 518. Also, the inhibition was -18.3% (inactive) in assay [1], 20.1% (inactive) in assay [3], -15.3% (inactive) in assay [7] and 1.9% (inactive) in assay [8]. Besides, in assay [2], the inhibition of aggregation is -0.8% (inactive). Further, the nuclei count in assay [2] amounted to 87%; in assay [3], 144%. Moreover, the fluorescence slope in assay [4] was -0.588 (inactive). In addition, the NADPH fluorescence slope in assay [5] was -8.9e-06 (inactive). In addition, the slope in assay [6] was 0.00513 (inactive).

`O=C(CSc1nnnn1-c1ccccc1)c1cc2ccccc2oc1=O`: the cell count in assay [1] was 788. Further, the inhibition is -8.3% (inactive) in assay [1], -39.8% (inactive) in assay [3], 1.78% (inactive) in assay [7] and -14.1% (inactive) in assay [8]. Besides, the inhibition of aggregation in assay [2] was -9.6% (inactive). The nuclei count in assay [2] amounted to 124%; in assay [3], 117%. The fluorescence slope in assay [4] is -0.647 (inactive). Further, the NADPH fluorescence slope in assay [5] is -1.4e-05 (inactive). Further, the slope in assay [6] was 0.00672 (inactive).

`Cc1ccc2[nH]cc(C(=O)CN3CCC4(CC3)OCCO4)c2c1`: the cell count in assay [1] was 355. Also, the inhibition in assay [1] is 2% (inactive); in assay [3] it was -18.9% (inactive); in assay [7], 4.24% (inactive); in assay [8] it was 7.68% (inactive). For the same compound, the inhibition of aggregation in assay [2] was 14.9% (inactive). Besides, the nuclei count is 88% in assay [2] and 122% in assay [3]. Further, the fluorescence slope in assay [4] was -0.619 (inactive). Moreover, in assay [5], the NADPH fluorescence slope is -9.1e-06 (inactive). Also, in assay [6], the slope was 0.00468 (inactive).

With `CC1(C)CC(=O)c2sc(NS(C)(=O)=O)nc2C1`, the cell count in assay [1] turned out to be 638. Also, the inhibition is -10.5% (inactive) in assay [1], -56.1% (inactive) in assay [3], 18.2% (inactive) in assay [7] and 27.8% (inactive) in assay [8]. For the same compound, the inhibition of aggregation in assay [2] is -16.8% (inactive). In addition, the results for the nuclei count in assay [2] and in assay [3] were 104% and 106%, respectively. The fluorescence slope in assay [4] is -0.533 (inactive). Further, the NADPH fluorescence slope in assay [5] was -4.4e-05 (inactive). Moreover, in assay [6], the slope is 0.00519 (inactive).

For `CC(NC(=O)Cc1cccs1)c1ccc2c(c1)OCO2` (centres undefined), the cell count in assay [1] worked out at 333. For the same compound, the inhibition in assay [1] is 5.1% (inactive); in assay [3] it was -9.2% (inactive); in assay [7] it was 14.9% (inactive); in assay [8], 4.01% (inactive). In addition, the inhibition of aggregation in assay [2] was -3.8% (inactive). Besides, the nuclei count was found to be 104% in assay [2] and 109% in assay [3]. For the same compound, the fluorescence slope in assay [4] was -0.609 (inactive). In addition, the NADPH fluorescence slope in assay [5] was -2.4e-05 (inactive). The slope in assay [6] was 0.00364 (inactive).

As for `COc1ccc2c(c1OC)C(=O)OC2CC(=O)c1ccc(O)cc1` (centres undefined), in assay [1], the cell count is 556. For the same compound, the inhibition in assay [1] is -1.1% (inactive); in assay [3] it was 43.4% (inactive); in assay [7], 4.78% (inactive); in assay [8], 26.9% (inactive). In assay [2], the inhibition of aggregation was -3.9% (inactive). Further, the nuclei count in assay [2] was found to be 114%; in assay [3] it was 42.6%. The fluorescence slope in assay [4] was -0.447 (inactive). Besides, in assay [5], the NADPH fluorescence slope is -4.1e-05 (inactive). The slope in assay [6] was 0.00258 (inactive).

Take `CCN1CCCC1CN=Cc1c(O)n(-c2ccccc2)c(=O)c2ccccc12` (centres undefined): the cell count in assay [1] came out at 609. Moreover, the inhibition in assay [1] was -0.3% (inactive); in assay [3], -12.1% (inactive); in assay [7] it was -6.81% (inactive); in assay [8] it was 16.9% (inactive). The inhibition of aggregation in assay [2] is -8.1% (inactive). Further, the values for the nuclei count in assay [2] and in assay [3] were 109% and 97.6%, respectively. Besides, the fluorescence slope in assay [4] is -0.598 (inactive). The NADPH fluorescence slope in assay [5] was -2e-05 (inactive). The slope in assay [6] was 0.00513 (inactive).

`CCOC(=O)C1CCCN(c2c(Nc3ccc(C)c(C)c3)c(=O)c2=O)C1` (centres undefined): the cell count in assay [1] was 613. Moreover, the inhibition in assay [1] was 9% (inactive); in assay [3] it was -103% (inactive); in assay [7] it was -6.09% (inactive); in assay [8], 32.9% (inactive). In addition, in assay [2], the inhibition of aggregation was 2.3% (inactive). Moreover, the nuclei count was 104% in assay [2] and 131% in assay [3]. In addition, the fluorescence slope in assay [4] was -0.539 (inactive). For the same compound, the NADPH fluorescence slope in assay [5] is 6.2e-06 (inactive). In addition, in assay [6], the slope was 0.00607 (inactive).

With `COc1c(S(=O)(=O)n2nc(C)cc2C)ccc(Cl)c1Cl`, in assay [1], the cell count was 536. The inhibition is 11.4% (inactive) in assay [1], -25.3% (inactive) in assay [3], -8.21% (inactive) in assay [7] and 15.5% (inactive) in assay [8]. For the same compound, in assay [2], the inhibition of aggregation was -8.9% (inactive). Also, the nuclei count was found to be 120% in assay [2] and 68.4% in assay [3]. Further, in assay [4], the fluorescence slope was -0.434 (inactive). The NADPH fluorescence slope in assay [5] was -7.2e-05 (inactive). The slope in assay [6] is 0.0052 (inactive).

For the compound `COc1ccc(CCNC(=O)c2cnc3scc(C)n3c2=O)cc1OC`, in assay [1], the cell count was 573. Besides, the inhibition is -5.3% (inactive) in assay [1], 19.7% (inactive) in assay [3], 6.05% (inactive) in assay [7] and 33.9% (inactive) in assay [8]. Besides, the inhibition of aggregation in assay [2] was -6% (inactive). Besides, the nuclei count was 82.6% in assay [2] and 86.4% in assay [3]. In assay [4], the fluorescence slope was -0.411 (inactive). The NADPH fluorescence slope in assay [5] is -6.2e-05 (inactive). In addition, the slope in assay [6] was 0.00579 (inactive).

`CC(C)C(C(=O)Nc1ccc2c(c1)OCCO2)N1C(=O)c2ccccc2C1=O` (centres undefined): in assay [1], the cell count came to 552. Further, the inhibition in assay [1] is -4.3% (inactive); in assay [3] it was -63.7% (inactive); in assay [7], 2.16% (inactive); in assay [8] it was 12.8% (inactive). The inhibition of aggregation in assay [2] is 7% (inactive). Also, the nuclei count is 104% in assay [2] and 147% in assay [3]. Moreover, the fluorescence slope in assay [4] was -0.3 (inactive). In addition, the NADPH fluorescence slope in assay [5] was 1.8e-07 (inactive). Besides, in assay [6], the slope is 0.00511 (inactive).

Regarding `Cc1ccc(C(=O)CC2(O)C(=O)N(C)c3ccc(Br)cc32)c(C)c1` (centres undefined), the cell count in assay [1] is 614. Besides, the inhibition in assay [1] was -5% (inactive); in assay [3], -23.2% (inactive); in assay [7] it was 15.6% (inactive); in assay [8] it was 31.5% (inactive). For the same compound, the inhibition of aggregation in assay [2] is -6.2% (inactive). Moreover, the figures for the nuclei count in assay [2] and in assay [3] were 107% and 123%, respectively. For the same compound, in assay [4], the fluorescence slope was -0.457 (inactive). Also, the NADPH fluorescence slope in assay [5] is -5.1e-05 (inactive). Also, the slope in assay [6] was 0.0058 (inactive).

Consider `COc1ccccc1NC(=O)CSc1nnnn1-c1ccc2c(c1)OCO2`, for which the cell count in assay [1] is 349. The inhibition is -9.4% (inactive) in assay [1], -122% (inactive) in assay [3], 12.2% (inactive) in assay [7] and 26.1% (inactive) in assay [8]. Besides, the inhibition of aggregation in assay [2] is 21.1% (inactive). In addition, the nuclei count in assay [2] came to 88.6%; in assay [3], 104%. For the same compound, in assay [4], the fluorescence slope is -0.487 (inactive). Further, in assay [5], the NADPH fluorescence slope is 3.9e-05 (inactive). In assay [6], the slope was 0.00668 (inactive).
